From PubChem
Compounds with a hit are over-represented: about 12% of the library has one in this group of screens.
Sfp inh: inhibitors of Bacillus subtilis Sfp phosphopantetheinyl transferase | Potency, µM, usual class: inhibitors | AID 1490 | actives 3.5% (n = 310,000) | Biochemical Sfp PPTase activity, qHTS;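 note: the enzyme is Sfp with the accession as filed and its product quenches rhodamine fluorescence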
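Fluorescence-quenching assay: 15 nM Sfp-PPTase preincubated 15 min at room temperature with compound, then 5 uM rhodamine-CoA and 12.5 uM BHQ-2-labelled YbbR peptide added. Fluorescence (ex 525/em 598 nm) read at start and after 30 min; difference gives rate.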
JMJD2A Tudor inh: JMJD2A Tudor domain (human) inhibition; actives 4.4% (n = 390,000); Potency, µM (top dose mostly 114 µM), actives largely listed as inhibitors; AID 504339; AlphaScreen JMJD2A-Tudor / H3K4me3 peptide binding; O75164; note: nearly all actives have a fitted effect of over 50% in size
BAZ2B block: BAZ2B (human) inhibition; Q9UIF8; AlphaScreen BAZ2B-H3K14Ac peptide displacement; Potency, µM (series often up to 114 µM), usual class: inhibitors; actives 4.4% (n = 360,000); note: nearly all actives have a fitted effect of over 60% in size
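AlphaScreen displacement of biotin-H3(5-23)K14Ac peptide (50 nM final) from BAZ2B (50 nM final) in PBS pH 7.4, 0.01% Tween-20; complex preformed 30 min RT, then compounds (top 110 uM) 30 min RT, beads 20 min dark.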
G9a block: blocks human histone lysine methyltransferase G9a. Q96KQ7. G9a H3K9 monomethylation, AlphaScreen, 2 h. Potency, µM (highest dose often 102 µM), hits mostly inhibitors. actives 8.8% (n = 350,000); note: nearly all actives have a fitted effect of over 75% in size
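Compounds were preincubated with 20 nM G9a for 15 min, after which biotinylated H3K9 peptide (500 nM) and SAM (20 uM) started a 2 h room-temperature reaction. Monomethylated product was quantified by antibody-based AlphaScreen chemiluminescence.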
HP1b binding inh: inhibitors of HP1-beta chromodomain binding to methylated histone tails. P83916. AlphaScreen HP1-beta / biotin-H3K9me3 peptide binding. Potency, µM (top dose mostly 114 µM), most hits filed as inhibitors. actives 0.56% (n = 390,000). AID 540317; note: nearly all actives have a fitted effect of over 70% in size
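Compound inhibition of the preformed complex between 50 nM HP1-beta and 50 nM biotinylated H3K9me3 peptide was read by AlphaScreen. Buffer was PBS pH 7.4 with 0.01% Tween-20. Incubations ran 30 min at room temperature, with 10 ug/mL donor/acceptor beads.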
TDP1 block: inhibitors of human tyrosyl-DNA phosphodiesterase TDP1. recombinant TDP1, AlphaScreen DNA substrate cleavage. Potency, µM (titrated, usually from 130 µM), hits mostly inhibitors. actives 0.28% (n = 350,000). AID 485290; note: nearly all actives have a fitted effect of over 40% in size
Target sequence (Q9NUW8 whole entry, looked up): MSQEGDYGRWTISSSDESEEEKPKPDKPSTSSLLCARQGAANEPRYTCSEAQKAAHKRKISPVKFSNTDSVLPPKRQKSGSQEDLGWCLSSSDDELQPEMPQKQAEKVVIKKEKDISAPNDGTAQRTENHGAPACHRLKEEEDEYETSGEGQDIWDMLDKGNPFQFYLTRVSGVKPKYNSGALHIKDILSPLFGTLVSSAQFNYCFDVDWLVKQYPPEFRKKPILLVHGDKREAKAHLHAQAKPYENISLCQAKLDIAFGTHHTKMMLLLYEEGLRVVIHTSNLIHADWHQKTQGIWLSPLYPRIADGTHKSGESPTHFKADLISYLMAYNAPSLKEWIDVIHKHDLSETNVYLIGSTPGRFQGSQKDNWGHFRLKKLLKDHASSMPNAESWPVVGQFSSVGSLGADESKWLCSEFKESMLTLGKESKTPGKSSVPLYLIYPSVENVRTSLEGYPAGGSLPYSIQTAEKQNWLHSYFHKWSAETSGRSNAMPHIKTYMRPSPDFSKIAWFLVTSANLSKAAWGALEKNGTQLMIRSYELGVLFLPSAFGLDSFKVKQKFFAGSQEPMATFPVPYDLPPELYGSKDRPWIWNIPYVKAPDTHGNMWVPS
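Recombinant E. coli-expressed Tdp1 (1 nM) preincubated with compound 15 min at RT, then 5'-biotin/3'-phosphotyrosine-FITC DNA substrate (15 nM) added for 5 min. AlphaScreen beads (10 ug/ml) added, 10 min RT; tyrosine-FITC cleavage read as signal loss.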
Numbers stand for hits; n = inactive; u = inconclusive; x = not tested or not shown; ! = not active in a repeat; [ ] = another dose, or the depositor's remark. Calls come from the whole dose curve; as a rule, active = well fitted curve in the direction sought with a large enough effect; inconclusive = small, poorly fitted or top-dose-only effect, or another doubt; inactive = no such curve, though single readings can be large; an effect the other way counts as inactive or inconclusive.

SMILES	Sfp inh	JMJD2A Tudor inh	BAZ2B block	G9a block	HP1b binding inh	TDP1 block
N#Cc1ccc(CN2CCCC3(CCN(C(=O)c4ccncc4)CC3)C2)cc1	n	x	x	n[12.7 µM]	x	x
COc1ccc(C(=O)NCc2nnc(SCC(=O)Nc3nnc(C)s3)o2)cc1	u	n	n	35µM	n	n
CN(C)CCCNC(=O)N1c2ccccc2Sc2ccccc21	n	n	n	n	n	n
CCOCc1nnc(NC(=O)COc2ccc3c(c2)OCO3)s1	n	n	n	u	n	n[0.0935 µM]
O=C(CCCSc1nc2ccccc2[nH]1)NC(c1ccccc1)c1ccccc1	n	n	n	n	n	n
C=CCn1c(-c2cccc(OC)c2)nc2nc3ccccc3nc21	n	n	n	n	n	n
COc1cc(OC)c2c(c1C(CCN1CCCC1)c1ccc(N(C)C)cc1)OC(=O)CC2c1ccc(N(C)C)cc1 (stereo not given)	n	15.8µM	x	x	u	n
N#Cc1c(NC(NC(=O)c2ccco2)C(=O)c2ccccc2)sc2c1CCCC2 (stereo not given)	20µM	50.1µM	n	5.01µM	n	n
COc1ccc(/C=N/N(C)c2cc(=O)n(C)c(=O)[nH]2)cc1OC	n	n	79µM	40µM	n	n
O=c1[nH]c(/C=C\c2ccc(O)cc2)nc(O)c1[N+](=O)[O-]	n	n	n	71µM	n	x
Cc1ccc(NC(=O)COc2ccccc2)c(NC(=O)c2ccco2)c1	n	n	n	n	n	n
COc1ccc(NCc2cc3cc4c(cc3n(CC(=O)Nc3cc(C)ccc3C)c2=O)OCCO4)cc1	x	n	n	n	n	n
Cc1cccc(-c2nsc(SCC(=O)NCc3ccc4c(c3)OCO4)n2)c1	n	n	n	n	n	n
COc1ccc(/C=C2/SC(c3ccc(C)cc3)=NC2=O)cc1OC	31.6µM	50.1µM	n	2.82µM	u	n
O=c1[nH][nH]c2cc(=O)n(-c3ccc(Cl)cc3)nc12	n	u	50µM	40µM	n	n
O=C1[C@H]2[C@@H](C(=O)N1c1cccc3ccccc13)C1(C(=O)c3ccccc3C1=O)N1CCC[C@@H]21	u	n	u	39.8µM	n	n
CCOC(=O)c1sc2ncn(CC(=O)Nc3cc(Cl)ccc3C)c(=O)c2c1C	x	n	n	n	n	n
Cc1nnc(C)n1/N=C/c1cccnc1	n	n	n	n	n	n
COc1ccc(CC(=O)NCc2ccc3c(c2)CCN3C(=O)c2ccc(C)cc2)cc1OC	x	n	n	n	n	n
O=C1CN(C(=O)COC(=O)c2ccc(N3CCCCCC3)c([N+](=O)[O-])c2)c2ccccc2N1	n	u	u	40µM	u	n
O=C(Cn1nnc(-c2cc(C(F)(F)F)cc(C(F)(F)F)c2)n1)NNC(=S)Nc1ccc(Cl)cc1	n	u	n	x	n	n
O=c1c(Cl)c(Cl)cnn1Cc1ccccc1Cl	n	n	n	n	n	n
CC(Sc1nncs1)C(=O)NC1CCCCC1C (stereo not given)	n	n	n	u	n	n
COc1ccccc1NC(=O)C1=C(C)Nc2nc(-c3ccc(N(C)C)cc3)nn2C1c1ccncc1 (stereo not given)	n	u	50.1µM	u	n	n
CC(C)N(Cc1ccccc1)C(=O)c1nc(-c2ccc(Cl)cc2)n2c1CCCCC2	x	45µM	35µM	u	n	n
SMILES	Sfp inh	JMJD2A Tudor inh	BAZ2B block	G9a block	HP1b binding inh	TDP1 block
CC(=O)N1CCc2nc3sc(C(=O)c4ccc(F)cc4)c(N)c3c(C(F)(F)F)c2C1	x	u	50µM	n	n	n
COc1cccc(NC(=O)CSc2cc(C)[nH]c(=O)n2)c1	x	n	n	n	n	n
O=C(O)CN1C(=O)/C(=C\c2cccc(OCc3ccc(F)cc3)c2)SC1=S	n	u	u	45µM	n	x
CCOC(=O)/C(C)=N/NC(=O)c1cccc([N+](=O)[O-])c1	n	n	n	n	n	n
O=C(NCc1n[nH]c(=S)n1-c1ccc(Br)cc1)c1ccc(S(=O)(=O)N2CCOCC2)cc1	n	u	n	3.16µM	n	n
CN(O)/C=c1/ccc2c(n1)C(=O)C=CC=2	n	20µM	7.9µM	10µM	n	n
O=C(NCc1ccccc1Cl)c1cnc(N2CCCCC2)c2ccccc12	x	n	n	n	n	n
CN(C)c1ncc2ncc(=O)n(CCc3ccccc3)c2n1	n	x	x	n[0.501 µM]	x	x
COc1ccccc1CNCC(=O)Nc1ccc(N2CCOCC2)cc1	n	40µM	50µM	4.5µM	n	n
O=C(O)CCc1ccc(-c2ccccc2)n1-c1ccc(C(=O)O)cc1	n	n	n	14µM!	n	n
CCN1CCN(c2ccc(S(=O)(=O)N3CCOCC3)cc2NC(=O)c2ccc(C(F)(F)F)cc2)CC1	x	n	n	n[0.501 µM]	n	n
CCCNC(=O)CSc1cn(CC(=O)N2CCCCCC2)c2ccccc12	x	n	n	n	n	n
CCC1=C2CC[C@H]3C(=O)N(CC)C(=O)[C@H]3[C@H]2[C@@]2(C)C(=O)N(CC(=O)OC)C(=O)N2C1=O	n	x	x	x	x	n
CCc1nnc2n1N=C(c1cccc([N+](=O)[O-])c1)CS2	n	n	n	n	n	x
COc1ccc(-c2n[nH]c(=S)n2Cc2ccccc2)cc1OC	n	10µM	n	x	u	n
CN(CC(=O)NCc1ccccn1)S(=O)(=O)c1ccc(F)cc1	n	n	n	n	n	n
COc1ccc(C(=O)Nc2ccc(Cn3ccnc3)cc2)cc1OC	n	n	n	n	n	x
c1ccc(-c2nnc(CN3CCCCC3)o2)cc1	u	n	n	n	n	x
COC(=O)c1cc(S(=O)(=O)N2CCCCC2)c[nH]1	n	45µM	n	n	u	n
COc1cccc(C2=CC(c3ccc(OC)c(OC)c3OC)n3ncnc3N2)c1 (stereo not given)	x	n	50µM	u	n	n
O=C(C1CCN(Cc2ccc(Cl)cc2)CC1)N1CCN(C(c2ccccc2)c2ccccc2)CC1	45µM	u	79µM	20µM	u	n
COc1ccc(S(=O)(=O)NCC(c2ccco2)N2CCN(c3ccccc3F)CC2)cc1OC (stereo not given)	x	n	u	n	n	n
Cc1cc(C)nc(Nc2n[nH]c(COc3ccccc3)n2)n1	n	32µM	n	n	n	n
